Vaccinia mCherry = inhibitors of vaccinia virus infection (mCherry reporter signal) | Vaccinia virus mCherry reporter infection, fluorescence | 310,000 tested, 0.63% active | Potency, µM (titrated, usually from 36.5 µM), without a hit: top-dose activity change, negative = inhibition, hits mostly inhibitors; calls by dose curve; tested in A549 cells; further: nearly all actives have a fitted effect of over 35% in size
HCV inhibitor = HCV inhibition. 340,000 tested, 3.4% active. Potency, µM (series often up to 41.8 µM), for the others: top-dose activity change, negative = inhibition, most hits filed as inhibitors. Huh7.5.1 HCVcc-Cre infection, luciferase reporter, 44 h. AID 651820; active means well fitted inhibition curve with a large enough effect; inconclusive means small, poorly fitted or top-dose-only effect, or another doubt; inactive means no such curve, though single readings can be large or run the other way
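1,000 cells/well; 4 h culture; + compound; + HCVcc-Cre (~0.5 moi); 44 h; luciferase substrate, RT 15 min; read 15 sec.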
Vaccinia Venus = vaccinia inhibition (Venus reporter) | 330,000 tested, 0.46% active | AID 720580 | Potency, µM (titrated, usually from 36.5 µM), for inactives: top-dose activity change, negative = inhibition, most hits filed as inhibitors | Vaccinia virus Venus reporter expression, fluorescence; calls by dose curve; tested in A549 cells; further: nearly all actives have a fitted effect of over 30% in size
Starred values were filed as active, the others as inactive; i = inactive; ? = inconclusive; . = not tested or not shown; ! = not confirmed by another sample; [ ] = dose if it differs, or a comment. Most compounds without a hit are left out; they make up all but 3.3% or so of the library. On the % scale 0 is the no-effect control and ±100 the full control effect; potency means the concentration at half of the fitted maximal effect.

SMILES | Vaccinia mCherry | HCV inhibitor | Vaccinia Venus
C=C1/C(=C\C=C2/CCC[C@]3(C)C([C@H](C)CCCC(C)(C)O)CC[C@@H]23)C[C@@H](O)C[C@@H]1O (stereo partly drawn) | -12%[3.33 µM] | . | -13%[3.33 µM]
O=C(NC1CCS(=O)(=O)C1)c1ccc(-c2ccc(Br)cc2)o1 (stereo not drawn) | -11% | 11µM* | -22%
COc1ccccc1NS(=O)(=O)c1cc(NC(=O)Nc2ccccc2)ccc1N1CCCCC1 | -29% | ? | -22%
O=S(=O)(Nc1cccc(-c2cn3cccnc3n2)c1)c1ccc(-c2ccccc2)cc1 | . | 4.5µM* | -13%
COc1ccc(CCNC(=O)CSc2nc3ccccc3nc2Cc2ccc(C)cc2)cc1OC | -22% | . | -13%
CCOC(=O)c1c(NC(=O)C2CCN(S(=O)(=O)c3cccs3)CC2)sc(C)c1C | . | -6% | -16%
CC(=O)Nc1ccc(-c2nnc(SCC(=O)Nc3ccc4c(c3)oc3ccccc34)n2C)cc1 | . | -17% | .
Cc1nc(NC(=O)c2ccccc2)sc1-c1csc(NCc2ccccc2)n1 | ? | ? | -20%
C(=C1c2ccccc2Oc2ccccc21)c1ccccc1 | -13% | . | -9%
CCOc1ccc(CCNC(=O)c2ccc3ccccc3n2)cc1OCC | . | 11µM* | .
COc1ccc(COC(=O)CCS(=O)(=O)c2ccc(C)cc2)cc1F | -22% | 9% | -16%
COc1ccc(S(=O)(=O)N2CCOC2CNC(=O)C(=O)NCCc2ccc(OC)c(OC)c2)cc1 (stereo not drawn) | i | ? | -19%
COc1ccc(/C=N/Nc2nnc(-c3ncc[nH]3)c3ccccc23)cc1 | . | -5% | .
Cc1nc(C(=O)O)cc2c1[nH]c1ccccc12 | -3% | 22% | -5%
CCOC(=O)c1ccccc1Nc1cc(C)nc2nc(-c3ccco3)nn12 | -15% | . | -17%
CC(=O)Nc1sc(N/N=C\c2ccc(O)cc2)nc1-c1cccs1 | . | 7% | .
COc1ccc2[nH]c(=O)c(CN(Cc3ccco3)Cc3nnnn3Cc3ccccc3)cc2c1 | -14% | -8% | -15%
CCOc1ccc(C(=O)N/N=C(\c2ccccc2)c2ccccn2)cc1 | 11µM* | 10µM* | ?
CCC1CN(C(=O)NCc2ccccc2)c2ccccc2O1 (stereo not drawn) | -5% | ? | -10%
COc1cc2ccccc2cc1C(=O)Nc1cc(C)ccn1 | -10% | 13µM* | -10%
CCCCC(=O)NC(c1ccco1)c1cc(Cl)c2cccnc2c1O (stereo not drawn) | 13µM* | 8.9µM* | ?
COc1ccc(NC(=O)COC(=O)c2cc(C)oc2C)c([N+](=O)[O-])c1 | . | -13% | .
CCc1ccc(CN(C(=O)COc2c(C)cccc2C)C2CCS(=O)(=O)C2)cc1 (stereo not drawn) | . | -21% | .
Cc1ccc(NC(=S)N2CCCC(c3nc4ccccc4[nH]3)C2)cc1 (stereo not drawn) | . | 2.5µM* | .
CC[N+](C)(C)c1ccc(/C=C/c2ccc3ccccc3n2)cc1 | 121% | . | 148%
SMILES | Vaccinia mCherry | HCV inhibitor | Vaccinia Venus
COc1ccc(N2CCN(C(=O)CC(C)S(=O)(=O)c3ccc4c(c3)NC(=O)CO4)CC2)cc1 (stereo not drawn) | ? | ? | -10%
COc1cc(NC(=O)c2cc(OC)c(OC)c(OC)c2)c(OC)cc1NC(=O)CN1CCCCC1 | . | 2.5µM* | -5%
COc1c2c(cc3oc(=O)ccc13)OC(C)(C)C=C2 | 19% | ? | -8%
Cc1ccc(NC(=O)CCCn2nc(C)c3sc4ccccc4c3c2=O)c(Cl)c1 | -12% | . | -8%
COc1ccc(CC(=O)NC2CC2)cc1OC | . | 24% | .
Cc1ccc(NS(=O)(=O)c2ccc3[nH]c4c(c3c2)CCCCC4)cc1 | -8% | . | -17%
CCOC(=O)CSc1nnnn1-c1cc(OC)c(Cl)cc1OC | -5% | ? | 4%
CCN(C(=O)Cn1nc(Cc2ccncc2)c2ccccc2c1=O)c1cccc(C(F)(F)F)c1 | -14% | . | -13%
NS(=O)(=O)c1ccc(Sc2ccccn2)c([N+](=O)[O-])c1 | i | 12% | -15%
COC(=O)c1ccc(CNC(=O)C2CCC(=O)N(C3CCCCCC3)C2)cc1 (stereo not drawn) | . | -10% | .
COC(=O)c1cc(S(=O)(=O)NCC2CCN(Cc3ccc(F)cc3)CC2)c[nH]1 | -24% | -6% | -12%
CCCn1c(=O)sc2cc(NC(=O)c3ccccc3OCC)ccc21 | 1% | . | 17%
COc1ccc(-c2noc(N3CCC(C(=O)NC(C)c4ccccc4)CC3)n2)cc1 (stereo not drawn) | i | ? | -14%
Cc1cc(C)cc(OC(C)C(=O)Nc2nonc2-c2ccc(Br)cc2)c1 (stereo not drawn) | -18% | . | -6%
Clc1cccc(-c2cc3nc4c(c(N5CCN(c6cnccn6)CC5)n3n2)CCCC4)c1 | . | 7% | -28%
CC1OC(OC2C(O)CC(OC3C(O)CC(OC4CCC5(C)C(CCC6C5CCC5(C)C(C7=CC(=O)OC7)C(O)CC65O)C4)OC3C)OC2C)CC(O)C1O (stereo not drawn) | . | ? | 0.32µM*
Cc1ccc2[nH]c(=O)c(CN(CCO)Cc3nnnn3Cc3ccccc3)cc2c1 | 20% | . | -13%
O=C(Nc1nc2cc3c(cc2s1)OCO3)C1CC1 | -12% | 10µM* | -7%
CCC(C(=O)NC1CCCCCC1)n1nc(C)n2c(cc3occc32)c1=O (stereo not drawn) | . | -19% | .
Cc1ccc(C2(CCNCc3ccc(N(C)C)cc3)CCOC(C(C)C)C2)cc1 (stereo not drawn) | -7% | ? | -21%
COc1cc2c(cc1NC(=O)COC(=O)Cn1cnc3ccccc31)oc1ccccc12 | -25% | 2.2µM* | -15%
CCN1C(=O)[C@@H]2[C@@H](c3ccc(-c4ccc(Cl)c(Cl)c4)c(OC)c3)N3CCC[C@@]3(C(=O)OC)[C@@H]2C1=O | -9% | 10µM* | ?
CCOCCn1ccc2c(OCC(=O)Nc3cc(OC)ccc3OC)cccc2c1=O | -21% | 8.9µM* | -12%
Cc1ccc(-c2cc(-c3ccc(C)cc3)[n+](C)o2)cc1 | -10% | 8.9µM* | -26%
